Hit rate of the full screen: of about 190,000 compounds, about 10 (0.005%) were called active.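 The calls were made as follows: active = activation factor of 2 or more at 20 µM, relative to plate controls; inactive = the rest.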 These entries were drawn from the full list.
Molecular target: Mannose-6-phosphate isomerase (Homo sapiens) (UniProt P34949)
Assay: activators of human PMI, primary screen, biochemical, fluorescence intensity, near-Km mannose 6-phosphate (AID 1214)
Conditions: purified human PMI, coupled resazurin fluorescence, 20 min; at 20 µM; active compounds read high; 1 = vehicle control, 0 substrate-free wells

Sequence of Mannose-6-phosphate isomerase (Homo sapiens) (P34949 whole entry, looked up): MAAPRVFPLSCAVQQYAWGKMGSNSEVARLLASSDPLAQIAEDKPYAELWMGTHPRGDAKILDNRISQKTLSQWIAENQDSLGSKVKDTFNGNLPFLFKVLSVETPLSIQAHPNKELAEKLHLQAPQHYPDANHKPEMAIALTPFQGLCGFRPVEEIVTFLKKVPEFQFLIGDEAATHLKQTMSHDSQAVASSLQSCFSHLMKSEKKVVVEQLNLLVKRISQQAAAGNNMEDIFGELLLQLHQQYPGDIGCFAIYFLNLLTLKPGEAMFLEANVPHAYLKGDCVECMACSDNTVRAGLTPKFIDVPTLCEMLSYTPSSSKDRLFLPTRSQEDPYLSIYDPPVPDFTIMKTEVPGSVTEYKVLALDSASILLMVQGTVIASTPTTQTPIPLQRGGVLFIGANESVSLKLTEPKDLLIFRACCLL

Activation factor, inactive:
CCCCc1ccc(NC(=S)NCCCN2CCOCC2)cc1 1
COc1cc(CNCCN(C)C)ccc1OCc1c(F)cccc1Cl 1
O=C(CCNC(=O)Cn1ccc2ccccc2c1=O)NCCC1=CCCCC1 1
Cn1c(=O)c2cc(S(=O)(=O)NCCC(=O)Nc3ccc(F)cc3F)ccc2n(C)c1=O 1
Cc1cccc(C)c1NC(=O)C1(N(C(=O)c2ccccn2)c2ccc(O)cc2)CCCCC1 0.9
Cc1ccc(CN2CCN(Cc3ccccc3-c3ccco3)CC2CCO)o1 (stereo not drawn) 0.9
CCOCCCNC(=O)C(NC(=O)c1ccccc1O)c1ccccc1 (stereo not drawn) 1.1
O=C(Cc1ccccc1)NNC1CC(=O)N(c2ccc(Br)cc2)C1=O (stereo not drawn) 0.9
Cc1ccc(-c2ccc(/C=C(\C#N)C(N)=S)o2)c([N+](=O)[O-])c1 1
Cn1cc(C(=O)NCc2ccccc2F)cn1 1
OC1CSc2nc3ccccc3n2C1 (stereo not drawn) 0.9
CCN(C(=O)COC(=O)c1cc(NS(=O)(=O)c2ccc(Cl)c([N+](=O)[O-])c2)ccc1O)C1CCCCC1 0.8
COCCCNC(=O)C1CCC(CNS(=O)(=O)c2ccc(OC)cc2)CC1 (stereo not drawn) 1
COc1ccc(N2CCN(C(C)=C3C(=O)c4ccccc4C3=O)CC2)cc1 0.9
COc1ccc(OC)c(-n2c(=S)[nH]c3cc(C(=O)N4CCCCC4)ccc3c2=O)c1 1
Cn1c(CNC(=O)c2ccccc2F)nnc1SCc1ccc(F)cc1 1.2
COc1ccc2c(c1)c(=O)c(C(=O)c1ccc(Cl)cc1)cn2CC(=O)Nc1ccc(F)cc1 1
CC(C)NC(=S)Nc1cccc2cnccc12 1
O=C(N/N=C/c1ccc(Cl)cc1)c1nc2ccc([N+](=O)[O-])cc2c(=O)[nH]1 1
CCCNC(=O)OC[C@H]1O[C@H](CCO/N=C/[C@@H](NS(=O)(=O)c2ccc(C)cc2)[C@H](C)/C=C/CC(=O)OC)C=C[C@@H]1Oc1ccc(OC)cc1 0.9
O=C(Nc1nnc(SCc2ccccc2Cl)s1)c1cccc([N+](=O)[O-])c1 0.9
CSc1ccc(CNCCN2CCOCC2)cc1 1.1
CC(C)(C)NC(=O)NC(=O)COC(=O)Cc1c(F)cccc1Cl 1.2
CCCCCC1CCC(c2nnc(SCC(C)=O)o2)CC1 (stereo not drawn) 1
Cc1ccccc1OCCC(=O)OCC(=O)NC(C)c1ccccc1 (stereo not drawn) 1
O=C(CSc1cccc[n+]1[O-])c1ccc(-c2ccccc2)cc1 1.2
Cc1cc([N+](=O)[O-])nn1CC(=O)Nc1ccc(Cc2ccncc2)cc1 1
COCCNC(=O)C(OC(=O)c1cccs1)c1ccc(F)cc1 (stereo not drawn) 1
Cc1ccc(S(=O)(=O)N2CCN(CC(=O)N/N=C/c3ccc(Br)s3)CC2)cc1 0.9
CN(CC(=O)NCCc1ccccn1)S(=O)(=O)c1ccc(Cl)cc1 0.9
CC1=C(C(=O)Nc2cc(C)ccn2)C(c2cnn(C)c2)C2=C(CC(c3ccccc3)CC2=O)N1 (stereo not drawn) 1
O=C(Nc1ccc(CSc2ccccc2)cc1)c1ccc(CN2CCOCC2)cc1 1.1
COc1ccc(Cl)cc1NC(=O)C(C)N1CCc2ccccc21 (stereo not drawn) 1.1
Cc1ccn(CC(=O)N2N=C(C(F)F)CC2(O)C(F)F)n1 (stereo not drawn) 1.1
N#Cc1c(C(F)(F)F)cc(-c2ccc(Cl)cc2)nc1SCC(=O)O 1
CCOC(=O)C1CCN(S(=O)(=O)c2cc(F)ccc2OC)CC1 1
COCCNc1nc2nonc2nc1N(C)Cc1ccc(C)cc1 0.9
Cc1ccc(NC(=O)CC(=O)Nc2ccc(C)cc2)cc1 1
CCOC(=O)C1=C(N)N(c2ccc(C)cc2)C2=C(C(=O)CCC2)C1c1cccs1 (stereo not drawn) 1
CN(C)/C=C(/C(=O)c1ccccc1Cl)S(C)(=O)=O 1
COC(=O)c1nc(NC(=O)c2ccc(C(C)(C)C)cc2)n[nH]1 1.1
CC(C)Oc1ccc(/C=C(\NC(=O)/C=C/c2ccco2)C(=O)NCCc2nc3ccccc3[nH]2)cc1 0.9
O=C(c1ccccc1)c1ccc(OCC(O)CN2CCCC2)cc1 (stereo not drawn) 1
COc1cc(S(=O)(=O)N2CCOCC2)ccc1NC(=O)COc1ccc(N(C)S(=O)(=O)c2ccc(C)cc2)cc1 1
Cc1cc(C#N)c(SCC(N)=O)nc1-c1ccc(F)cc1 1.1
CC1=NNC(=O)C1CCC(=O)N/N=C\c1cccc(Cl)c1 (stereo not drawn) 1
CCOC(=O)c1sc2nc(C)nc(SCC(N)=O)c2c1C 1.1
COC(=O)c1cc(NC(=O)c2nn(C)c(=O)c3ccccc23)cc(C(=O)OC)c1 1
CCC(C(=O)Nc1ccc(C(C)C)cc1)c1ccccc1 (stereo not drawn) 1
CC(C)(C)c1ccc(/C=C/C(=O)Nc2ncccn2)cc1 1
COC(=O)c1ccc(NC(=O)CSc2nncc3ccc(OC)c(OC)c23)cc1 1
COc1ccc(OCC(O)CNC(=O)Nc2ccc(Cl)cc2)cc1 (stereo not drawn) 0.9
Cc1ccc(CN2CCN(/N=C/c3cccnc3)CC2)c(C)c1 1.1
CCC(C)(C)NC(=O)CN(Cc1cccs1)C(=O)CNS(=O)(=O)c1ccc(F)cc1 1.1
COc1cccc(CC2(CO)CCCN(CC3=Cc4cc(OC)ccc4OC3)C2)c1 (stereo not drawn) 0.9
CC1CCN(c2ccc(C(=O)NCc3ccc4c(c3)OCO4)cc2[N+](=O)[O-])CC1 0.8
Cc1cccc(C2=N/C(=C/c3cccs3)C(=O)O2)c1 1
CCc1cc(C(=O)OC)c(NC(=O)CC2Sc3ccc(C(F)(F)F)cc3NC2=O)s1 (stereo not drawn) 0.9
Cc1ccc(C(=O)N/C(=C/c2ccc(-c3cccc([N+](=O)[O-])c3)o2)C(=O)NCCCN(C)C)cc1 1
COC(=O)NNC(=O)C1CCC(C)CC1 (stereo not drawn) 1.1
COC(=O)C(NS(=O)(=O)c1ccc(F)cc1)c1ccccc1 (stereo not drawn) 1
COc1ccc(Cl)cc1NC(=O)Cn1nc(-c2ccc(C)cc2)n(C)c1=S 1.1
CCc1ccc(N(CC(=O)Nc2sc3c(c2C(=O)OC)CCCC3)S(C)(=O)=O)cc1 0.8
CN(CCOc1ccc(Br)cc1)CC(=O)Nc1cccc(S(=O)(=O)NC2=NCCC2)c1 0.9
OCCC1CN(Cc2ccc3nsnc3c2)CCN1C1CCCCC1 (stereo not drawn) 0.9
O=C(CSc1nnc2ccc(-c3ccncc3)nn12)N1CCCCC1 1
COc1cccc(C(=O)NCCSc2ccc(Br)cc2)c1 1.1
N#CCOc1ccc(C2=NO[C@@H]3[C@@H]4C[C@@H]([C@H]5C(=O)N(c6ccc7c(c6)OCO7)C(=O)[C@@H]45)[C@H]23)cc1 0.9
Cn1cc(/C=C/C(=O)N2CCCC(C(=O)c3ccc(C(F)(F)F)cc3)C2)cn1 (stereo not drawn) 1
COc1ccc(CCCc2nnc(SCc3nc4ccccc4c(=O)[nH]3)n2C)cc1 1
CN(C)c1ccc(/C=N/NC(=O)C(O)c2ccc(Br)cc2)cc1 (stereo not drawn) 1
Nc1nc(NC(=O)/C=C/c2ccccc2)nn1-c1ccccc1 1
COc1ccc(OC)c(C(=O)c2ccc(C(=O)N3CCN(Cc4csc(C)n4)CC3)cc2)c1 1
O=C(Cc1ccccc1)NCC1OCCc2ccccc21 (stereo not drawn) 0.9
O=Cc1ccc(OCc2cn3ccccc3n2)cc1 1.1
CCCCC1S/C(=N/N=C/c2cccs2)NC1=O (stereo not drawn) 1.3
Cc1cc2oc(C(=O)Nc3c(C)n(C)n(-c4ccccc4)c3=O)c(C)c2cc1Cl 1.1
CN1CCC(=NNC(=O)c2ccc(N(Cc3ccc(Cl)cc3)S(C)(=O)=O)cc2)CC1 0.8

Reference: PubChem BioAssay AID1214 (Sanford-Burnham Center for Chemical Genomics, 2008)
